Results from PubChem BioAssay.
Values joined by “and” are separate entries in the source; they are usually repeats but may differ in a detail not shown here. Identical values can stand only once. Records with an inconclusive call do not appear. Active and inactive are the calls of the source. Unless noted, the rule behind the calls is not given here.

Key:
[1] = tested on: Aerobactin synthetase IucA (Klebsiella pneumoniae); experiment: inhibition of K. pneumoniae IucA enzyme – biochemical, Tocris library, absorbance (AID 1345561); settings: purified IucA enzyme assay, absorbance (OD) read-out; stronger effect = lower value;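 tested at 8 µM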;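 note: 100% = enzyme without compound and 0% = no enzyme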
[2] = viability loss with induced miR-34 in A549 – imaging, A549 dox-inducible miR-34, nuclei and caspase counts, primary screen (AID 1347080;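 active = compounds whose cell count with miR-34 switched on is under 0.7 times the count with it off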); settings: A549 miR-34 inducible, Hoechst nuclei count, 48 h
[3] = blockers of cellular phospholipid synthesis – cell-based, LOPAC library, screen 4, primary screen (AID 1347384); settings: animal cells, phospholipid biosynthesis inhibition screen; at 10 µM
[4] = galactose survival enhancers in mitochondrial complex I cybrids – cell-based, galactose medium, ATP luminescence, primary screen (AID 1645843;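 active = z-score of at least 1.8 in each of two replicates, scored against plate mean and spread of sample wells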;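 note: positive z means more ATP and so rescue of galactose-driven cybrid death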); settings: complex I mutant cybrid cells, 72 h, stronger effect = higher value
[5] = compounds altering circadian rhythm period length – cell-based, LOPAC library, luminescence reporter (AID 2774); settings: circadian reporter cells, at 7 µM, actives lie on both sides;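 note: values are relative to mean of DMSO wells on each plate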
[6] = tested on: Hepatitis C virus NS3 helicase; experiment: blockers of NS3h binding to ssDNA – biochemical, fluorescence polarization, LOPAC1280 library, primary screen (AID 687035; in the data active = inhibition above about 37%); settings: Purified HCV NS3 helicase, Cy5-dT15 ssDNA binding fluorescence polarization; stronger effect = higher value; concentration not given here
[7] = compounds altering Cy5-DNA-NS3h complex signal – biochemical, LOPAC1280, artefact control for HCV NS3 helicase inhibitor project (AID 687037); settings: Cy5-DNA-NS3h complex fluorescence interference counterscreen
[8] = tested on: Aerobactin synthetase IucA (Klebsiella pneumoniae, hypervirulent); experiment: biochemical IucA inhibition screen of LOPAC library by absorbance (AID 1346212); settings: IucA enzyme assay, absorbance (OD) readout; stronger effect = lower value;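 tested at 8 µM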;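 note: 100% = no compound wells and 0% = no enzyme wells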
[9] = viability loss in pontine glioma line – cell-based, SU-DIPG-XVII, MIPE5.0, CellTiter-Glo, qHTS, dose response (AID 1347060; cut-off not given, nearly all actives have AC50 up to about 26 µM;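 for AC50: cells exposed to compound for 48 hours before viability readout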); settings: CellTiter-Glo ATP luminescence
[10] = viability loss in pontine glioma line – cell-based, JHH-DIPG-1, MIPE4.0, CellTiter-Glo, qHTS, dose response (AID 1347062; cut-off not given, nearly all actives have AC50 up to about 27 µM); settings: JHH-DIPG-1 viability, CellTiter-Glo ATP luminescence
[11] = viability loss in pontine glioma line – cell-based, SU-DIPG-IV, MIPE4.0, CellTiter-Glo, qHTS, dose response (AID 1347063; cut-off not given, nearly all actives have AC50 up to about 30 µM;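 note: compound exposure lasted 48 hours before the viability readout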); settings: CellTiter-Glo ATP luminescence
[12] = viability loss in pontine glioma line – cell-based, SU-DIPG-XIII, MIPE5.0, CellTiter-Glo, qHTS, dose response (AID 1347064; cut-off not given, nearly all actives have AC50 up to about 23 µM;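 for AC50: cells exposed to compound for 48 hours before the viability read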); settings: CellTiter-Glo ATP luminescence
[13] = viability loss in pontine glioma line – cell-based, SU-DIPG-XXV, MIPE5.0, CellTiter-Glo, qHTS, dose response (AID 1347065; cut-off not given, nearly all actives have AC50 up to about 26 µM;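 note: cells exposed to compound for 48 hours before ATP readout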); settings: CellTiter-Glo ATP luminescence
[14] = growth inhibition of DIPG cells – cell-based, MIPE4.0 library, CellTiter-Glo luminescence, qHTS (AID 1347066; cut-off not given, nearly all actives have AC50 up to about 30 µM;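 note: cells exposed to compound for 48 hours before readout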); settings: SU-DIPG-VI viability, CellTiter-Glo ATP luminescence
[15] = growth inhibition of DIPG cells – cell-based, MIPE5.0 library, qHTS (AID 1347068; cut-off not given, nearly all actives have IC50 up to about 30 µM;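 for IC50: cells exposed to compound for 48 hours before viability readout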); settings: SU-DIPG-XXV viability
[16] = compounds altering HSF1 focus formation in cells – imaging, Selleck Cancer Library (AID 1347162; in the data active = plate-normalised HSF1 focus index below about 0.46); settings: human cells, HSF1 nuclear foci imaging, at 10 µM; SSMD: measured here: HSF1 foci SSMD mean; cell count: measured here: cell number; plate-normalised HSF1 focus index: stronger effect = lower value
[17] = viability loss in pontine glioma line – cell-based, SU-DIPG-XIII, MIPE4.0, CellTiter-Glo, qHTS, dose response (AID 1347061; cut-off not given, nearly all actives have AC50 up to about 37 µM;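 note: cells exposed to compound for 48 hours before readout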); settings: CellTiter-Glo ATP luminescence
[18] = MELAS cybrid and Rieske KO viability enhancers – cell-based, MELAS cybrids, Rieske KO mouse fibroblasts, CellTiter-Glo, primary screen (AID 1508586;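 active = mean z-score across replicates of 1.96 or higher in either the MELAS or the Rieske mutant cell line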;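 note: z relative to plate mean and SD of compound and empty wells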); settings: low glucose
[19] = JHH-DIPG-1 glioma cell viability, MIPE5.0 library, CellTiter-Glo luminescence, qHTS (AID 1347067; cut-off not given, nearly all actives have AC50 up to about 26 µM;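 note: cells exposed to compound for 48 hours before readout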); settings: JHH-DIPG-1 glioma viability, CellTiter-Glo ATP luminescence
[20] = chitosan synthesis blockers in C. neoformans – flow cytometry, Cibacron Brilliant Red staining (AID 1347148); settings: Cryptococcus neoformans chitosan, stronger effect = lower value; at 10 µM unless noted;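 note: compound exposure lasted three days at 37 degrees C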
[21] = stronger effect = lower value, cell number ratio, induced over uninduced
[22] = measured here: relative caspase fold change +Dox/-Dox
[23] = measured here: total cells with miR-34 induction, stronger effect = lower value
[24] = measured here: total cells without miR-34 induction

N#Cc1ccc(N2CCN(C(=O)COc3ccc4[nH]cc(CCN)c4c3)CC2)cc1
remaining activity [1]: 112% (inactive)
fold change [2, 21]: 0.857 (inactive)
fold change [2, 22]: 1.69
cell count [2, 23]: 8510
cell count [2, 24]: 9930
outcome [3]: inactive
z-score [4]: 0.16 (inactive)

CC(N)Cc1c[nH]c2ccc(OCc3cccs3)cc12 (configuration not stated)
period change [5]: -0.015 h (inactive)
inhibition [6]: -2% (inactive)
fluorescence ratio (interference) [7]: 0.9 (inactive)
remaining activity [1]: 105% (inactive)
fold change ([2]; stronger effect = lower value): 1.09 (inactive) and 1.04 (inactive) and 0.983 (inactive)
fold change [2, 22]: 0.892 and 0.841 and 0.895
cell count [2, 23]: 9650 and 5700 and 7970
cell count [2, 24]: 8810 and 5500 and 8110
outcome [3]: inactive
z-score [4]: -0.655 (inactive) and -0.22 (inactive)

CCNC(=O)[C@H]1O[C@@H](n2cnc3c(N)ncnc32)[C@H](O)[C@@H]1O
remaining activity [1]: 122% (inactive)
remaining activity [8]: 120% (inactive)
fold change [2, 21]: 0.978 (inactive)
fold change [2, 22]: 0.831
cell count [2, 23]: 8940
cell count [2, 24]: 9140
z-score [4]: -0.23 (inactive)

CN(C)CCN(C)CCc1ccc(Cl)c(Cl)c1
remaining activity [1]: 102% (inactive)
outcome [9]: inactive
outcome [10]: inactive
outcome [11]: inactive
outcome [12]: inactive
outcome [13]: inactive
outcome [14]: inactive
outcome [15]: inactive
fold change [2, 21]: 0.927 (inactive)
fold change [2, 22]: 0.848
cell count [2, 23]: 8600
cell count [2, 24]: 9270
SSMD [16]: 1.43
cell count [16]: 7160
plate-normalised HSF1 focus index [16]: 1.09 (inactive)
z-score [4]: -0.285 (inactive)

Cc1cc(SCc2sc(-c3ccc(C(F)(F)F)c(F)c3)nc2C)ccc1OCC(=O)O
remaining activity [1]: 88.1% (inactive)
outcome [9]: inactive
outcome [17]: inactive
outcome [11]: inactive
outcome [12]: inactive
outcome [13]: inactive
outcome [14]: inactive
outcome [15]: inactive
fold change [2, 21]: 0.896 (inactive) and 0.953 (inactive) and 0.869 (inactive)
fold change [2, 22]: 0.54 and 0.363 and 1.57
cell count [2, 23]: 5150 and 8510 and 7240
cell count [2, 24]: 5740 and 8930 and 8330
z-score ([18]; MELAS cybrid survival, CellTiter-Glo 48 h, stronger effect = higher value): -0.492 (inactive)
z-score ([18]; Rieske KO mouse fibroblast survival, CellTiter-Glo 72 h): -2.16
z-score [4]: 1.59 (inactive)

CN1CC[C@@H]2CN3CCc4cccc(c43)[C@@H]2C1
remaining activity [1]: 120% (inactive)
fold change [2, 21]: 0.917 (inactive)
fold change [2, 22]: 0.673
cell count [2, 23]: 8120
cell count [2, 24]: 8850
z-score [4]: -0.34 (inactive)

C[C@H]1CCC/C=C/C2C[C@H](O)C[C@H]2[C@H](O)/C=C/C(=O)O1 (some centres not stated)
remaining activity [1]: 129% (inactive)
AC50 [9]: 66.1 nM (active)
outcome [17]: inactive
outcome [10]: inactive
outcome [11]: inactive
AC50 [12]: 235 nM (active)
AC50 [13]: 263 nM (active)
outcome [14]: inactive
AC50 [19]: 235 nM (active)
IC50 [15]: 209 nM (active)
fold change ([2]; stronger effect = lower value): 1.05 (inactive) and 1.09 (inactive)
fold change [2, 22]: 1.17 and 1.67
cell count [2, 23]: 2000 and 1470
cell count [2, 24]: 1910 and 1340
fold fluorescence [20]: 10.7 [at 178.3 µM] (inactive)
z-score [4]: -0.56 (inactive)
